# Data taken from the supplement of paper PMC3334620.
# In all, about 33,000 sequences were measured (“E-score (-0.5 to 0.5)”: median about -0.054, highest 2% from about 0.39 on). Shown is part of a subset that was picked to be rich in the highest values.
# Target: Ylr278c (UniProt Q05854)
# Experiment: PBM E-score (8-mer binding enrichment) (E-score (-0.5 to 0.5)); higher = stronger / more preferred TF binding
# Conditions: protein concentration: 200 nM; construct: GST-DNA-binding domain
# Description: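 Universal 'all 10-mer' protein binding microarrays (Agilent AMADID 015681) probed with GST-tagged S. cerevisiae TFs (full-length or DBD) made by in vitro transcription/translation (PURExpress), about 100-200 nM. Bound TF was detected with fluorescent anti-GST. Each ungapped 8-mer (which stands for itself and its reverse complement) is scored by the PBM enrichment score (E-score), a modified Wilcoxon-Mann-Whitney statistic from -0.5 to +0.5, computed with the Universal PBM Analysis Suite. Scale: above 0.35 generally sequence-specific binding.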
# Sequence of UniProt Q05854 (Q05854 whole entry): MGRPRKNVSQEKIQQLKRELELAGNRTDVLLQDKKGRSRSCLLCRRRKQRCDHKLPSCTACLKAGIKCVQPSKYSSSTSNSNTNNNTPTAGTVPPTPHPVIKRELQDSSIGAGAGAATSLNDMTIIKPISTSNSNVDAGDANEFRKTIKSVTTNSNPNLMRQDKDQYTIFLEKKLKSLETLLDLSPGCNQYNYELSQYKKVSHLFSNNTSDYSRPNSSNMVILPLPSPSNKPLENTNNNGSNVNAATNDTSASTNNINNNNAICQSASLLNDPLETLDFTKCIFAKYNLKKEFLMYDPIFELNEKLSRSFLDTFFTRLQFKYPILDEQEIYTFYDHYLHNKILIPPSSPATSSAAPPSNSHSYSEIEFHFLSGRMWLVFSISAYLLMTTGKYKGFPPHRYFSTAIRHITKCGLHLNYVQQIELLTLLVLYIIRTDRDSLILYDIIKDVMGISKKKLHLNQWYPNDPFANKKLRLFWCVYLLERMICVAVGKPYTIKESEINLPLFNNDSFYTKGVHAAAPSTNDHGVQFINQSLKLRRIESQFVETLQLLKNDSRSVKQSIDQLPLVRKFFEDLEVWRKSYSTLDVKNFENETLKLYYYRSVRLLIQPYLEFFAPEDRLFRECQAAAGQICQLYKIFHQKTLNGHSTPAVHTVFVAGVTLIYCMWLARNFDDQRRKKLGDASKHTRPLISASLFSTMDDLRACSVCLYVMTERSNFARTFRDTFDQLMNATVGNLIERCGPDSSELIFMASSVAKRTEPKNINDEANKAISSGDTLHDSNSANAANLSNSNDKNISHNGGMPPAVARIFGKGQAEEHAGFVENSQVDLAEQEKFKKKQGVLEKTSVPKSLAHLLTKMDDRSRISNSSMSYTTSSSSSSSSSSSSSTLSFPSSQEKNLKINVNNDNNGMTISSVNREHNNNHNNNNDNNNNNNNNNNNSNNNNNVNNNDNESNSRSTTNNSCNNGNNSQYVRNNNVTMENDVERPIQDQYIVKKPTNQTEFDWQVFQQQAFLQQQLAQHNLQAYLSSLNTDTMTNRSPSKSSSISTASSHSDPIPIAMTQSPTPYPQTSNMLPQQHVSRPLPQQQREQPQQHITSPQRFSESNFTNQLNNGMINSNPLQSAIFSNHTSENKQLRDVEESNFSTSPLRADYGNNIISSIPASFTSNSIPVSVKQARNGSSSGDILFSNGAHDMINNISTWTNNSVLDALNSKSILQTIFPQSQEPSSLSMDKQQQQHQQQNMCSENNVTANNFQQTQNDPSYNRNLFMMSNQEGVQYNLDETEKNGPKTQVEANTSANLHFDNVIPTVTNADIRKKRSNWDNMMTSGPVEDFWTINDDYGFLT
row,Sequence,PBM E-score
1,CCCATAAG,0.0166
2,CCTCGACG,-0.00055
3,ACTCTTCA,-0.191
4,AGAGCTAA,-0.171
5,GGTTGGCA,-0.173
6,AATCGGAC,0.397
7,ACTCCGTA,0.443
8,GGACGGAC,0.359
9,GACCCAGC,-0.272
10,CCCGGACA,0.405
11,ATTGCTCC,0.256
12,CTATAAAG,0.0306
13,CCGCGCGG,0.433
14,CGGACGGA,0.397
15,GAAAGTAA,-0.0679
16,ATCTCGGA,0.406
17,ATCCGTTC,0.183
18,AGCCGGAC,0.407
19,GGGAGCCA,-0.264
20,GGAGAAAC,0.309
21,GGGACATA,0.0665
22,AACGCCAA,-0.0358
23,GTGGACAA,0.124
24,AAGTTCAA,0.118
25,GCGTATAC,-0.00732

row,Sequence,PBM E-score
1,ACCGGCAA,0.285
2,AATATCGC,0.125
3,CCTGTGGC,-0.166
4,AGAAAGAT,-0.103
5,AGGAGTAA,0.0423
6,CTGAGCAG,-0.238
7,TCTAAAGA,-0.115
8,CTGTCGGA,0.404
9,CAGTGTTC,-0.0124
10,ATTCGGAA,0.36
11,CGCCGAAC,0.315
12,CGCCGGAC,0.447
13,CCGGACTC,0.43
14,ATCACTGC,-0.0314
15,ACCTCTTA,0.176
16,ATTTCCGA,0.446
17,CCCGGGAG,0.294
18,CGGACTAA,0.423
19,ATCAGGAA,-0.0943
20,CCATAAGC,-0.105
21,AGCGACTC,-0.142
22,AGTGCGGA,0.394
23,ATACCGGA,0.405
24,GGGAGTGA,0.0441
25,GAAACTTC,0.0593

row,Sequence,PBM E-score
1,GGTTCGGA,0.42
2,AATTTTCC,0.358
3,GTAAACAA,-0.0542
4,CATAGGAC,-0.146
5,AGAAGGCC,0.0969
6,ATCCTCCG,0.431
7,AATCGGCA,0.304
8,AACTCCTG,0.152
9,GAGGCTTA,-0.0425
10,AATCCACG,0.0023
11,ACTCCCAA,0.0108
12,AAGCATAT,-0.014
13,ATCCCGGG,0.392
14,CGGGAGAC,0.302
15,CTCAGGAA,-0.0459
16,ATTCCCGA,0.338
17,CCGGGTTC,0.337
18,CACTCCTC,0.0388
19,CCTCCCGA,0.0701
20,ACGGGATC,0.109
21,AGGAGACG,-0.12
22,CTCTTGGC,-0.239
23,CACCGCTG,-0.0372
24,AATTCTCT,-0.113
25,GTTCGGAA,0.403

row,Sequence,PBM E-score
1,GTGGAGTA,-0.135
2,AACGCGGA,0.397
3,CTTTCGTA,-0.173
4,GAGGGTCC,0.173
5,CGGGTAAA,0.156
6,ACTCCAAG,-0.198
7,CCGACGGA,0.425
8,CGAGGGCC,0.0992
9,GAGGATAC,-0.125
10,AGTCCTAA,-0.163
11,ACCCCGGC,0.355
12,GAAGAGAC,0.0662
13,AAAAGCCC,0.151
14,GCCGAGGA,0.197
15,CGGAACAC,0.353
16,CGGCGGAG,0.461
17,TAATCCGA,0.359
18,CCGTCGGA,0.415
19,TAGTAGCA,-0.0836
20,AATCCCCG,0.398
21,CTCGCGTC,0.0578
22,CACTCCGC,0.393
23,GGAATTCA,0.183
24,ATGGCTGA,-0.344
25,ATTTATCC,0.163

row,Sequence,PBM E-score
1,GAACCAGC,-0.126
2,ATGCCGAC,0.318
3,CTGAGTTC,0.0225
4,CGAACTCG,0.0307
5,CCCCTGAA,-0.144
6,CACTGTAC,-0.378
7,CCCCGGTC,0.368
8,AGTATCTG,-0.207
9,AAAATCCG,0.451
10,ATACGGAG,0.425
11,GGTCTCTA,-0.21
12,CCGATCGA,0.226
13,AGTCGGAA,0.408
14,ACATATCA,-0.0989
15,CATTTGAG,-0.0532
16,ACTCCGGG,0.481
17,CAGTCATG,-0.129
18,CTGGGATC,-0.101
19,AATCCGAA,0.39
20,ATCGGCGC,0.326
21,CAATCCCG,0.368
22,AGGTCCCA,-0.224
23,AACCTCCT,-0.122
24,AATATCGA,-0.0141
25,CTCCGAGA,0.452

row,Sequence,PBM E-score
1,GGATCGCA,-0.0558
2,CTTCGGCC,0.154
3,GAGTGACA,-0.00079
4,AAGCCCGT,0.0339
5,ATATTCCA,0.0484
6,ACACCGGC,0.355
7,CGCAATTA,0.23
8,CCGACGCG,0.394
9,GAAGCCAA,0.0199
10,AGCCGGCG,0.372
11,CCCAACCG,-0.0967
12,GCTCCATA,-0.175
13,CTGAACTC,-0.141
14,GCGCGCTA,0.0544
15,AAGCGTCT,-0.176
16,CTCCGTAC,0.358
17,GGCTAGAA,0.0303
18,AACCCATC,-0.0461
19,GACGGCAC,0.0236
20,GCCGGACC,0.376
21,AGGCGGGG,0.221
22,ACTTTGCC,0.0108
23,GTCGGACA,0.386
24,CCAGCGCA,0.0176
25,ACCGGAGG,0.441

row,Sequence,PBM E-score
1,ACCGAGAA,0.109
2,GTGCCGGA,0.438
3,CAGGAGTC,0.055
4,GTGCTCAA,-0.104
5,CGTCGGTC,0.215
6,CCCCTCGC,-0.239
7,ATCCGGTG,0.408
8,GTCGGAAA,0.424
9,ATGCCGAG,0.213
10,GTTCGGCA,0.134
11,AACCGGTC,0.198
12,CCGGGGAA,0.399
13,AGTTGCGC,0.233
14,GCCGCGAA,0.233
15,ATACTCCC,0.243
16,AGGTGTCG,0.0347
17,GCTCCGAA,0.464
18,CCGCGCCC,0.191
19,CCCCTTAC,-0.195
20,CCGCGCAG,0.274
21,ATTTCCTG,0.0615
22,CACCGAGA,0.034
